9 sequences from PMC11006913 can be followed below.

Numbering of substitutions follows the chain as printed.

Common to all, as to assay: PBM; 200 nM protein, PBS
Common to all, as to details: dsDNA, one strand shown

The target in test [1] is T1, PAX4 (Homo sapiens, UniProt O43316 9-242, R200K).
T1 sequence: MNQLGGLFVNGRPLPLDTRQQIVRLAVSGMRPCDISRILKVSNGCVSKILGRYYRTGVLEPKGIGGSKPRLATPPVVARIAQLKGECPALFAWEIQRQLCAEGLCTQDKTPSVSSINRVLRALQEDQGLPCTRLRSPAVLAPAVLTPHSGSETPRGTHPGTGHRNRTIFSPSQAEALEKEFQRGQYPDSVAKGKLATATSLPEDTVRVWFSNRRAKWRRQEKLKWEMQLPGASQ

Test [2] deals with T2, PAX4 (Homo sapiens, UniProt O43316 9-242).
T2 sequence: T1 sequence with K192R

Test [3] concerns the target HOXB6 (Homo sapiens, UniProt P17509 132-218, K202E).
Test [4] concerns the target T3, PAX4 (Homo sapiens, UniProt O43316 9-242, R200Q).
T3 sequence: T1 sequence with K192Q

The target of test [5] is T4, PAX4 (Homo sapiens, UniProt O43316 9-242, F177V).
T4 sequence: T1 sequence with F169V, K192R

Test [6] deals with T5, PAX4 (Homo sapiens, UniProt O43316 9-242, F177Y).
T5 sequence: T1 sequence with F169Y, K192R

Test [7] concerns the target T6, PAX4 (Homo sapiens, UniProt O43316 9-242, R227W).
T6 sequence: T1 sequence with K192R, R219W

In test [8] the target is HOXB6 (Homo sapiens, UniProt P17509 132-218).
The target in test [9] is ALX4 (Homo sapiens, UniProt Q9H161 200-286).
The target in test [10] is ALX4 (Homo sapiens, UniProt Q9H161 200-286, Q225E).
Test [11] addresses HOXA2 (Homo sapiens, UniProt O43364 129-215, R185T).
For test [12], the target named is ALX3 (Homo sapiens, UniProt O95076 139-225, N203Q).
The next test has as its target PITX2 (Homo sapiens, UniProt Q99697 72-157).
In test [13] the target is HOXA2 (Homo sapiens, UniProt O43364 129-215, R185K).
For test [14], the target named is ALX3 (Homo sapiens, UniProt O95076 139-225).
Test [15] addresses ALX3 (Homo sapiens, UniProt O95076 139-225, L168Q).
The target of test [16] is ALX3 (Homo sapiens, UniProt O95076 139-225, L168V).
For test [17], the target named is HOXA2 (Homo sapiens, UniProt O43364 129-215, Y150S).
The target of test [18] is ALX3 (Homo sapiens, UniProt O95076 139-225, N203S).
In test [19] the target is HOXA2 (Homo sapiens, UniProt O43364 129-215).
In test [20] the target is PRRX1 (Homo sapiens, UniProt P54821 80-166, F113S).
Test [21] deals with MSX2 (Homo sapiens, UniProt P35548 130-214, R199I).
Test [22] concerns the target MSX2 (Homo sapiens, UniProt P35548 130-214).
The target in test [23] is MSX2 (Homo sapiens, UniProt P35548 130-214, F161Y).
Test [24] concerns the target PRRX1 (Homo sapiens, UniProt P54821 80-166).
For test [25], the target named is VAX1 (Homo sapiens, UniProt Q5SQQ9 86-172).
Test [26] concerns the target VAX1 (Homo sapiens, UniProt Q5SQQ9 86-172, T142I).
Test [27] has as its target VAX1 (Homo sapiens, UniProt Q5SQQ9 86-172, K157R).
Test [28] has as its target ALX1 (Homo sapiens, UniProt Q15699 118-204, L144V).
Test [29] deals with ALX1 (Homo sapiens, UniProt Q15699 118-204, L144R).
For test [30], the target named is ALX1 (Homo sapiens, UniProt Q15699 118-204).
Test [31] deals with PROP1 (Homo sapiens, UniProt O75360 56-141).
For a further test, the target named is HESX1 (Homo sapiens, UniProt Q9UBX0 95-180, R109Q).
For test [32], the target named is PROP1 (Homo sapiens, UniProt O75360 56-141, R99H).
Test [33] has as its target PROP1 (Homo sapiens, UniProt O75360 56-141, F88S).

Sequence of ALX4 (Homo sapiens, UniProt Q9H161 200-286, Q225E) (Q9H161 200-286 Q225E): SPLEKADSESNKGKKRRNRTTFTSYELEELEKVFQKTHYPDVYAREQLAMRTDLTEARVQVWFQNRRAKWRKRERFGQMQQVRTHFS
Sequence of ALX4 (Homo sapiens, UniProt Q9H161 200-286) (Q9H161 200-286): as the sequence (Q9H161 200-286 Q225E) above, with E26Q counted along it
Sequence of ALX1 (Homo sapiens, UniProt Q15699 118-204, L144V) (Q15699 118-204 L144V): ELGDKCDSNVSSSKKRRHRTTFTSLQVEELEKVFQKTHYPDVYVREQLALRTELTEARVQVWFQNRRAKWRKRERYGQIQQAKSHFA
Sequence of HOXB6 (Homo sapiens, UniProt P17509 132-218, K202E) (P17509 132-218 K202E): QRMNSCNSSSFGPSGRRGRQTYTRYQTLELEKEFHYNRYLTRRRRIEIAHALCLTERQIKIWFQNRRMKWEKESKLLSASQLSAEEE
Sequence of ALX3 (Homo sapiens, UniProt O95076 139-225, L168Q) (O95076 139-225 L168Q): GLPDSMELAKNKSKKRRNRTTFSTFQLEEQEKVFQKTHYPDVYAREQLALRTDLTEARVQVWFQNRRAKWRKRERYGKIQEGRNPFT
Sequence of ALX3 (Homo sapiens, UniProt O95076 139-225) (O95076 139-225): as the sequence (O95076 139-225 L168Q) above, with Q30L counted along it
Sequence of ALX3 (Homo sapiens, UniProt O95076 139-225, L168V) (O95076 139-225 L168V): as the sequence (O95076 139-225 L168Q) above, with Q30V counted along it
Sequence of ALX1 (Homo sapiens, UniProt Q15699 118-204, L144R) (Q15699 118-204 L144R): as the sequence (Q15699 118-204 L144V) above, with V27R counted along it
Sequence of ALX3 (Homo sapiens, UniProt O95076 139-225, N203S) (O95076 139-225 N203S): as the sequence (O95076 139-225 L168Q) above, with Q30L, N65S counted along it
Sequence of ALX3 (Homo sapiens, UniProt O95076 139-225, N203Q) (O95076 139-225 N203Q): as the sequence (O95076 139-225 L168Q) above, with Q30L, N65Q counted along it
Sequence of HOXB6 (Homo sapiens, UniProt P17509 132-218) (P17509 132-218): as the sequence (P17509 132-218 K202E) above, with E71K counted along it
Sequence of HOXA2 (Homo sapiens, UniProt O43364 129-215) (O43364 129-215): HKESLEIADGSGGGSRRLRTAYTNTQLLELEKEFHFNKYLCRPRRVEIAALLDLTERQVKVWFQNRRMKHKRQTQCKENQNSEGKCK
Sequence of PROP1 (Homo sapiens, UniProt O75360 56-141, F88S) (O75360 56-141 F88S): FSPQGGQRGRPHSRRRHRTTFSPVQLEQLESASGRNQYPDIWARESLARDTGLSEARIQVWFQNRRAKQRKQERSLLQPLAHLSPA
Sequence of VAX1 (Homo sapiens, UniProt Q5SQQ9 86-172) (Q5SQQ9 86-172): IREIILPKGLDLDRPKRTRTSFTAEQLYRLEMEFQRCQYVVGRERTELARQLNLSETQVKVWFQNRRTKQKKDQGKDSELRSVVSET
Sequence of ALX1 (Homo sapiens, UniProt Q15699 118-204) (Q15699 118-204): as the sequence (Q15699 118-204 L144V) above, with V27L counted along it
Sequence of PROP1 (Homo sapiens, UniProt O75360 56-141) (O75360 56-141): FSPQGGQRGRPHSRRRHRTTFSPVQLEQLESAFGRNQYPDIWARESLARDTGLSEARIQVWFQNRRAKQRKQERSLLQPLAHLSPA
Sequence of MSX2 (Homo sapiens, UniProt P35548 130-214) (P35548 130-214): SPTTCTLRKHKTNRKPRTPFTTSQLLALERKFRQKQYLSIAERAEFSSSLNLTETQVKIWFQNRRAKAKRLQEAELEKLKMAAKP
Sequence of HOXA2 (Homo sapiens, UniProt O43364 129-215, R185K) (O43364 129-215 R185K): as the sequence (O43364 129-215) above, with R57K counted along it
Sequence of PRRX1 (Homo sapiens, UniProt P54821 80-166) (P54821 80-166): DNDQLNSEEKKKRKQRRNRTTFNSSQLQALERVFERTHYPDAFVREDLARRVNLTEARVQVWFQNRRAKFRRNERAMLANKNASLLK
Sequence of PRRX1 (Homo sapiens, UniProt P54821 80-166, F113S) (P54821 80-166 F113S): as the sequence (P54821 80-166) above, with F34S counted along it
Sequence of VAX1 (Homo sapiens, UniProt Q5SQQ9 86-172, T142I) (Q5SQQ9 86-172 T142I): as the sequence (Q5SQQ9 86-172) above, with T57I counted along it
Sequence of MSX2 (Homo sapiens, UniProt P35548 130-214, F161Y) (P35548 130-214 F161Y): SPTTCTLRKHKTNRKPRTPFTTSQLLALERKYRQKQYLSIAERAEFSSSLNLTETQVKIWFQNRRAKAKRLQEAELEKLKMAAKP
Sequence of HOXA2 (Homo sapiens, UniProt O43364 129-215, Y150S) (O43364 129-215 Y150S): as the sequence (O43364 129-215) above, with Y22S counted along it
Sequence of HOXA2 (Homo sapiens, UniProt O43364 129-215, R185T) (O43364 129-215 R185T): as the sequence (O43364 129-215) above, with R57T counted along it
Sequence of HESX1 (Q9UBX0 95-180 R109Q): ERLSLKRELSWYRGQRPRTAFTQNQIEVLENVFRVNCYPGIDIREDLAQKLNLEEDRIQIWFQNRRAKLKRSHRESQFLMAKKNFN
Sequence of VAX1 (Homo sapiens, UniProt Q5SQQ9 86-172, K157R) (Q5SQQ9 86-172 K157R): as the sequence (Q5SQQ9 86-172) above, with K72R counted along it
Sequence of MSX2 (Homo sapiens, UniProt P35548 130-214, R199I) (P35548 130-214 R199I): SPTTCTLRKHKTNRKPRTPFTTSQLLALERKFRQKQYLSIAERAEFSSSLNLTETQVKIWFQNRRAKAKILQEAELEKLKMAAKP
Sequence of PROP1 (Homo sapiens, UniProt O75360 56-141, R99H) (O75360 56-141 R99H): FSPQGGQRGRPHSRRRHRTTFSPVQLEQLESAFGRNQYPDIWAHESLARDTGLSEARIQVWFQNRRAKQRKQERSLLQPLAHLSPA

On to AGTCCGGC, for which the binding signal with PAX4 [1] was 9.22 upbm affinity estimate (log intensity, higher = more binding, comparable within an allelic series); with PAX4 [2] it was 9.22 upbm affinity estimate (log intensity, higher = more binding, comparable within an allelic series); in the test with HOXB6 [3], 8.99 upbm affinity estimate (log intensity, higher = more binding, comparable within an allelic series); in the test with PAX4 [4] it was 9.29 upbm affinity estimate (log intensity, higher = more binding, comparable within an allelic series); in the test with PAX4 [5] it was 9.3 upbm affinity estimate (log intensity, higher = more binding, comparable within an allelic series); with PAX4 [6] it was 9.32 upbm affinity estimate (log intensity, higher = more binding, comparable within an allelic series). Further, the binding signal with PAX4 [7] is 9.3 upbm affinity estimate (log intensity, higher = more binding, comparable within an allelic series); with HOXB6 [8], 8.89 upbm affinity estimate (log intensity, higher = more binding, comparable within an allelic series).
For GAGGCACC, the binding signal in the test with ALX4 [9] is 8.21 upbm affinity estimate (log intensity, higher = more binding, comparable within an allelic series); with ALX4 [10], 8.22 upbm affinity estimate (log intensity, higher = more binding, comparable within an allelic series); with HOXA2 [11] it was 7.41 upbm affinity estimate (log intensity, higher = more binding, comparable within an allelic series); with ALX3 [12] it was 7.66 upbm affinity estimate (log intensity, higher = more binding, comparable within an allelic series); with PITX2, 7.88 upbm affinity estimate (log intensity, higher = more binding, comparable within an allelic series); in the test with HOXA2 [13], 10.5 upbm affinity estimate (log intensity, higher = more binding, comparable within an allelic series). In addition, the binding signal was 7.72 upbm affinity estimate (log intensity, higher = more binding, comparable within an allelic series) in the test with ALX3 [14]; 7.51 upbm affinity estimate (log intensity, higher = more binding, comparable within an allelic series) with ALX3 [15]; 7.67 upbm affinity estimate (log intensity, higher = more binding, comparable within an allelic series) in the test with ALX3 [16]; 10.4 upbm affinity estimate (log intensity, higher = more binding, comparable within an allelic series) with HOXA2 [17]; 7.65 upbm affinity estimate (log intensity, higher = more binding, comparable within an allelic series) in the test with ALX3 [18]; 7.42 upbm affinity estimate (log intensity, higher = more binding, comparable within an allelic series) with HOXA2 [19].
Take AGAGAGCG: the binding signal with ALX4 [9] is 8.15 upbm affinity estimate (log intensity, higher = more binding, comparable within an allelic series); with ALX4 [10], 8.26 upbm affinity estimate (log intensity, higher = more binding, comparable within an allelic series).
Regarding CAGCCGGC, the binding signal with PAX4 [1] was 9.11 upbm affinity estimate (log intensity, higher = more binding, comparable within an allelic series); with PRRX1 [20] it was 9.15 upbm affinity estimate (log intensity, higher = more binding, comparable within an allelic series); with PAX4 [2], 9.27 upbm affinity estimate (log intensity, higher = more binding, comparable within an allelic series); with MSX2 [21], 9.43 upbm affinity estimate (log intensity, higher = more binding, comparable within an allelic series); in the test with PAX4 [4], 9.19 upbm affinity estimate (log intensity, higher = more binding, comparable within an allelic series); in the test with PAX4 [5] it was 9.05 upbm affinity estimate (log intensity, higher = more binding, comparable within an allelic series). Further, the binding signal with MSX2 [22] is 9.21 upbm affinity estimate (log intensity, higher = more binding, comparable within an allelic series); in the test with PAX4 [6] it was 9.05 upbm affinity estimate (log intensity, higher = more binding, comparable within an allelic series); with MSX2 [23], 9.41 upbm affinity estimate (log intensity, higher = more binding, comparable within an allelic series); in the test with PAX4 [7] it was 9.13 upbm affinity estimate (log intensity, higher = more binding, comparable within an allelic series); with PRRX1 [24], 8.9 upbm affinity estimate (log intensity, higher = more binding, comparable within an allelic series).
As to AGGAGCCC, the binding signal with ALX4 [9] was 7.99 upbm affinity estimate (log intensity, higher = more binding, comparable within an allelic series); with ALX4 [10], 8.19 upbm affinity estimate (log intensity, higher = more binding, comparable within an allelic series); with VAX1 [25] it was 6.97 upbm affinity estimate (log intensity, higher = more binding, comparable within an allelic series); with VAX1 [26] it was 7.08 upbm affinity estimate (log intensity, higher = more binding, comparable within an allelic series); with VAX1 [27] it was 7.05 upbm affinity estimate (log intensity, higher = more binding, comparable within an allelic series).
Turning to AATTTTCA, the binding signal in the test with ALX4 [9] was 11.5 upbm affinity estimate (log intensity, higher = more binding, comparable within an allelic series); with ALX4 [10] it was 10.4 upbm affinity estimate (log intensity, higher = more binding, comparable within an allelic series); with ALX1 [28] it was 9.64 upbm affinity estimate (log intensity, higher = more binding, comparable within an allelic series); with ALX1 [29], 9.33 upbm affinity estimate (log intensity, higher = more binding, comparable within an allelic series); with ALX1 [30], 10 upbm affinity estimate (log intensity, higher = more binding, comparable within an allelic series).
With AAGGGGGA, the binding signal is 9.21 upbm affinity estimate (log intensity, higher = more binding, comparable within an allelic series) with PAX4 [1]; 9.23 upbm affinity estimate (log intensity, higher = more binding, comparable within an allelic series) with PAX4 [2]; 8.87 upbm affinity estimate (log intensity, higher = more binding, comparable within an allelic series) in the test with HOXB6 [3]; 9.23 upbm affinity estimate (log intensity, higher = more binding, comparable within an allelic series) with PAX4 [4]; 9.11 upbm affinity estimate (log intensity, higher = more binding, comparable within an allelic series) with PAX4 [5]; 9.2 upbm affinity estimate (log intensity, higher = more binding, comparable within an allelic series) with PAX4 [6]. Besides, the binding signal was 9.25 upbm affinity estimate (log intensity, higher = more binding, comparable within an allelic series) with PAX4 [7] and 8.75 upbm affinity estimate (log intensity, higher = more binding, comparable within an allelic series) with HOXB6 [8].
On to CAGCGTAA, for which the binding signal is 10.6 upbm affinity estimate (log intensity, higher = more binding, comparable within an allelic series) with PAX4 [1] and 10.8 upbm affinity estimate (log intensity, higher = more binding, comparable within an allelic series) with PAX4 [2].
Turning to AATTAAAG, the binding signal in the test with ALX4 [9] is 13.6 upbm affinity estimate (log intensity, higher = more binding, comparable within an allelic series); in the test with ALX4 [10] it was 12.8 upbm affinity estimate (log intensity, higher = more binding, comparable within an allelic series); with ALX1 [28] it was 11.4 upbm affinity estimate (log intensity, higher = more binding, comparable within an allelic series); with ALX3 [12], 8.35 upbm affinity estimate (log intensity, higher = more binding, comparable within an allelic series); in the test with ALX1 [29], 11 upbm affinity estimate (log intensity, higher = more binding, comparable within an allelic series); in the test with ALX3 [14], 12.3 upbm affinity estimate (log intensity, higher = more binding, comparable within an allelic series). Besides, the binding signal with PROP1 [31] was 11.2 upbm affinity estimate (log intensity, higher = more binding, comparable within an allelic series); with HESX1, 8.69 upbm affinity estimate (log intensity, higher = more binding, comparable within an allelic series); with PROP1 [32], 10.9 upbm affinity estimate (log intensity, higher = more binding, comparable within an allelic series); with ALX3 [15], 10.3 upbm affinity estimate (log intensity, higher = more binding, comparable within an allelic series); in the test with ALX3 [16] it was 9.9 upbm affinity estimate (log intensity, higher = more binding, comparable within an allelic series); with PROP1 [33], 7.55 upbm affinity estimate (log intensity, higher = more binding, comparable within an allelic series). Besides, in the test with ALX3 [18], the binding signal was 8.43 upbm affinity estimate (log intensity, higher = more binding, comparable within an allelic series).
